PubChem BioAssay AID1159580 (chemical genetic matrix, 2015)
“And” between values parts separate entries of the source, which are not always exact repeats. Equal values may be shown once. Out of some 5,500 compounds screened, about 2,000 (36%) were called active. Not shown: some 18% with an inconclusive outcome. No stated cut-off is given here; in the data, active means normalized growth mostly below about 0.91 (no sharp cut-off); inconclusive means no clear call, values can overlap the other calls; inactive means mostly above about 0.92. Some of the results follow.

Assay: chemical genetic growth profiling, strain panel (AID 1159580);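 further: tested at 20 µM; growth read once vehicle control cultures reached saturation at 30 °C; 1 = growth at the plate median or of vehicle wells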
Conditions: S. cerevisiae deletion strains, growth OD

Measured: normalized growth

CCCC(C)C1(CC)C(=O)N=C(S)NC1=O (stereo unspecified)
inactive: locus YAL013W, strain DEP1, stronger effect = lower value 1.01 | locus YAL021C, strain ccr4, stronger effect = lower value 0.993 | locus YAL026C, strain drs2, stronger effect = lower value 0.994 | locus YAL030W, strain snc1, stronger effect = lower value 0.983 | locus YBL061C, strain skt5, stronger effect = lower value 1.01 | locus YBR009C, strain hhf1, stronger effect = lower value 0.992 | locus YBR021W, strain FUR4, stronger effect = lower value 1.01 | locus YBR023C, strain chs3, stronger effect = lower value 0.989 | locus YBR171W, strain sec66, stronger effect = lower value 0.993 | locus YBR229C, strain ROT2, stronger effect = lower value 1.01 | locus YBR231C, strain swc5, stronger effect = lower value 1.01 | locus YBR279W, strain paf1, stronger effect = lower value 0.998 | locus YCL011C, strain gbp2, stronger effect = lower value 1.01 | locus YCL016C, strain dcc1, stronger effect = lower value 0.995 | locus YCL061C, strain MRC1, stronger effect = lower value 1 | locus YCL069W, strain vba3, stronger effect = lower value 1 | locus YCR088W, strain abp1, stronger effect = lower value 0.984 | locus YDL005C, strain med2, stronger effect = lower value 0.987 | locus YDL035C, strain GPR1, stronger effect = lower value 1.02 | locus YDL040C, strain nat1, stronger effect = lower value 0.993 | locus YDL074C, strain BRE1, stronger effect = lower value 1.06 | locus YDL101C, strain DUN1, stronger effect = lower value 1.01 | locus YDL134C, strain PPH21, stronger effect = lower value 1 | locus YDL185W, strain tfp1, stronger effect = lower value 1.01 | locus YDR001C, strain nth1, stronger effect = lower value 1 | locus YDR069C, strain doa4, stronger effect = lower value 0.996 | locus YDR137W, strain rgp1, stronger effect = lower value 0.908 | locus YDR150W, strain NUM1, stronger effect = lower value 1.02 | locus YDR159W, strain sac3, stronger effect = lower value 0.971 | locus YDR162C, strain NBP2, stronger effect = lower value 1.02 | locus YDR195W, strain ref2 0.979 | locus YDR297W, strain sur2, stronger effect = lower value 0.997 | locus YDR334W, strain swr1, stronger effect = lower value 0.998 | locus YDR335W, strain msn5, stronger effect = lower value 0.993 | locus YDR392W, strain spt3, stronger effect = lower value 0.977 | locus YEL003W, strain gim4, stronger effect = lower value 0.997 | locus YEL037C, strain rad23, stronger effect = lower value 1 | locus YEL061C, strain CIN8 (second series), stronger effect = lower value 0.997 | locus YEL061C, strain CIN8, stronger effect = lower value 1 | locus YER015W, strain faa2, stronger effect = lower value 0.998 | locus YER016W, strain bim1, stronger effect = lower value 1.01 | locus YER111C, strain swi4, stronger effect = lower value 1.01 | locus YER155C, strain BEM2 (second series), stronger effect = lower value 0.986 | locus YER155C, strain BEM2, stronger effect = lower value 1.01 | locus YER167W, strain BCK2, stronger effect = lower value 1.02 | locus YFR010W, strain ubp6, stronger effect = lower value 1.01 | locus YGL167C, strain pmr1, stronger effect = lower value 0.991 | locus YGL173C, strain kem1, stronger effect = lower value 0.99 | locus YGL227W, strain vid30, stronger effect = lower value 0.981 | locus YGL240W, strain doc1, stronger effect = lower value 0.982 | locus YGL248W, strain PDE1, stronger effect = lower value 1.01 | locus YGL253W, strain hxk2, stronger effect = lower value 1.01 | locus YGR078C, strain PAC10, stronger effect = lower value 1.03 | locus YGR229C, strain SMI1, stronger effect = lower value 1.01 | locus YHR013C, strain ard1, stronger effect = lower value 0.997 | locus YHR027C, strain rpn1, stronger effect = lower value 0.996 | locus YHR030C, strain SLT2, stronger effect = lower value 1.01 and 0.984 | locus YHR079C, strain IRE1, stronger effect = lower value 0.979 | locus YHR129C, strain ARP1, stronger effect = lower value 1.01 | locus YHR142W, strain chs7, stronger effect = lower value 0.986 | locus YIL066C, strain RNR3, stronger effect = lower value 1.03 | locus YIL073C, strain SPO22, stronger effect = lower value 1.11 | locus YJL092W, strain hpr5, stronger effect = lower value 0.991 | locus YJL095W, strain BCK1 (second series), stronger effect = lower value 0.995 | locus YJL095W, strain BCK1, stronger effect = lower value 1 and 0.991 | locus YJL115W, strain asf1, stronger effect = lower value 0.988 | locus YJL129C, strain trk1, stronger effect = lower value 0.962 | locus YJL134W, strain LCB3, stronger effect = lower value 1.01 | locus YJL154C, strain vps35, stronger effect = lower value 0.987 | locus YJL164C, strain tpk1, stronger effect = lower value 0.995 | locus YJL166W, strain qcr8, stronger effect = lower value 0.975 | locus YJL187C, strain SWE1 (second series), stronger effect = lower value 1 | locus YJR043C, strain POL32, stronger effect = lower value 1.02 | locus YJR066W, strain TOR1, stronger effect = lower value 0.945
active: locus YCL029C, strain bik1, stronger effect = lower value 0.557 | locus YDL192W, strain arf1, stronger effect = lower value 0.0766 | locus YDR101C, strain arx1, stronger effect = lower value 0.371 | locus YDR318W, strain mcm21, stronger effect = lower value 0.0671 | locus YDR388W, stronger effect = lower value 0.0597 | locus YDR502C, strain sam2, stronger effect = lower value 0.0887 | locus YER110C, stronger effect = lower value 0.157 | locus YGL078C, strain dbp3, stronger effect = lower value 0.095 | locus YGL086W, strain mad1, stronger effect = lower value 0.0546 | locus YGR135W, strain pre9, stronger effect = lower value 0.0693 | locus YGR252W, strain gcn5, stronger effect = lower value 0.187 | locus YHR079C, strain IRE1 (second series), stronger effect = lower value 0.407 | locus YHR094C, strain hxt1, stronger effect = lower value 0.0939 | locus YHR200W, strain rpn10, stronger effect = lower value 0.0912 | locus YIL125W, strain kgd1, stronger effect = lower value 0.141 | locus YIR030C, strain dcg1, stronger effect = lower value 0.185 | locus YJL168C, strain set2, stronger effect = lower value 0.123
